# Assay results published in PubChem BioAssay AID504339 (National Center for Advancing Translational Sciences (NCATS), 2011).
# Screen size: about 390,000 compounds; about 17,000 (4.4%) were called active. Not shown: some 8% with an inconclusive outcome. The sample holds actives, similar compounds and a random draw of the others, so the mix is not that of the screen. Values without a mark were called inactive. The call rests on the fitted dose curve; in most records, active means well fitted inhibition curve with a large enough effect; inconclusive means small, poorly fitted or top-dose-only effect; inactive means no such curve, though single readings can be large or run the other way.
# Molecular target: Lysine-specific demethylase 4A (Homo sapiens) (UniProt O75164)
# Assay: qHTS Assay for Inhibitors of JMJD2A-Tudor Domain; further: nearly all actives have a fitted effect of over 50% in size
# Details: AlphaScreen JMJD2A-Tudor / H3K4me3 peptide binding; series mostly up to 114 µM; activity change, negative = inhibition: at the top concentration
# On the % scale 0 is the no-effect control and ±100 the full control effect; potency means the concentration at half of the fitted maximal effect.
# Sequence of Lysine-specific demethylase 4A (Homo sapiens) (O75164 whole entry, looked up, the tested form may be a part): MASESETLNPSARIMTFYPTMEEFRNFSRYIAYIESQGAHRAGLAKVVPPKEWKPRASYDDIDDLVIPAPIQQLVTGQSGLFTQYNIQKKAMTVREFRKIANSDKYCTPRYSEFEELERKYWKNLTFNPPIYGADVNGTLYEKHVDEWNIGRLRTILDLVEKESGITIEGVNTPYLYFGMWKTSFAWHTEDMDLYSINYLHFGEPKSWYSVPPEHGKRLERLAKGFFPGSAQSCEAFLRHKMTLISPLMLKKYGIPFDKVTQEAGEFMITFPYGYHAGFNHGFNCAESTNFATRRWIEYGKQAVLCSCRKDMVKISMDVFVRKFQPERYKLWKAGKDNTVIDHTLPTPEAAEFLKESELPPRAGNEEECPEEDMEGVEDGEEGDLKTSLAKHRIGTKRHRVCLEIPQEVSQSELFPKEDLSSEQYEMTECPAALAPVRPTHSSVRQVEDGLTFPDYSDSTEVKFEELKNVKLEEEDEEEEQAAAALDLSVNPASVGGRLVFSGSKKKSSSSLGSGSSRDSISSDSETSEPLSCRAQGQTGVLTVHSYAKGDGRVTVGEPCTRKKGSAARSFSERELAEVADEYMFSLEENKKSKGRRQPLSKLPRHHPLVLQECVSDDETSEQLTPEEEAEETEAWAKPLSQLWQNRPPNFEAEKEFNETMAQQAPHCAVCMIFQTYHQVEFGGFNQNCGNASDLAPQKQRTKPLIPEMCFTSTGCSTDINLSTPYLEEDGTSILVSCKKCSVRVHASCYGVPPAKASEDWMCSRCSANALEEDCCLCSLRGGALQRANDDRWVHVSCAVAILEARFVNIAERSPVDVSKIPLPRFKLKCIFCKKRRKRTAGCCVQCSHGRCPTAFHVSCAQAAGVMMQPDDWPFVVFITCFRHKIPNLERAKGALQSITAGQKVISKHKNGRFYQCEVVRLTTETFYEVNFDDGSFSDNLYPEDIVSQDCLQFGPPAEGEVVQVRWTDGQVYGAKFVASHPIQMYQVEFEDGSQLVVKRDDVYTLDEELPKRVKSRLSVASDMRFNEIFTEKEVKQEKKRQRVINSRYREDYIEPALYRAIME
SMILES,"activity change, negative = inhibition",Potency
N#Cc1c(-c2ccccc2)c(-c2ccccc2)n[nH]c1=O,-7.47%,–
CCCCN(Cc1ccccc1)C(=O)C1CCN(Cc2sccc2C)CC1,–,5.62 µM (active)
COc1ccc2ncc3c(-c4ccc(C)c(C)c4)nn(CC(=O)NC4CCCC4)c3c2c1,-12.3%,–
COC(=O)CN1C(=O)CSc2ccc(S(=O)(=O)Nc3cc(C)ccc3C)cc21,-13.4%,–
COc1cc(C)c(S(=O)(=O)N2CCOCC2)c(C)c1C,0%,–
O=S(=O)(c1ccc2nc(N3CCN(c4cccc(Cl)c4)CC3)ccc2c1)N1CCCCC1,9.42%,–
COc1ccc(CCNC(=O)CCc2c(C)nc3c(c(C)nn3-c3ccc(C)c(C)c3)c2C)c(OC)c1OC,-14.5%,–
Cc1[nH]n(-c2ccc([N+](=O)[O-])cc2)c(=O)c1C=NCCN1CCN(C(=O)c2ccccc2F)CC1,-10.6%,–
Cc1nc(SCC(=O)N2CCN(c3ccccc3)CC2)[nH]c(=O)c1C,-9.03%,–
COc1cc(N2C(=O)CSC2=S)cc(OC)c1OC,-5.37%,–
CCOC(=O)c1c(NC(=O)CCl)sc(C(=O)N(CC)CC)c1C,-2.65%,–
C/C(=N/NC(=O)C1COc2ccccc2O1)c1ccco1 (configuration not stated),-5.63%,–
Cc1ccc(N2CCN(C(=O)CCc3c(C)nc4c(c3C)c(=O)n(C)c(=O)n4C)CC2)c(C)c1,-13.8%,–
O=C(COc1ccccc1F)Nc1ccc(C(=O)OCc2cc(=O)n3nc(C4CC4)sc3n2)cc1,-22.8%,–
COC(=O)c1cnn(-c2ccc(C(=O)Nc3ccc(OC(F)(F)F)cc3)cc2)c1N,-18%,–
COc1ccc(CCNc2nc3c(-c4cccc(F)c4)nnn3c3ccccc23)cc1OC,-4.97%,–
CC(=O)c1ccc(N2CCN(C3C(=O)c4ccccc4N3C(C)=O)CC2)cc1 (configuration not stated),-15.3%,–
CN(C)CCOc1cccc(Br)c1,–,3.55 µM (active)
CCOCCCNC(=O)c1c(NC(=O)Cc2coc3c(C)c(C)ccc23)sc2c1CCC2,-26.7%,–
O=c1[nH]n(-c2ccc([N+](=O)[O-])cc2)c(=O)c2ccccc12,–,39.8 µM (active)
Cc1nn(-c2ccc(N3CCCCC3)nn2)c(C)c1CCC(=O)NCc1ccccc1F,-25%,–
COc1ccc(N(CC(=O)NCCc2ccc(Cl)cc2)S(=O)(=O)c2c(C)nn(C)c2C)cc1,-6.67%,–
C/C(=N\NC(=O)c1ccccc1F)c1ccccn1,–,35.5 µM (active)

SMILES,"activity change, negative = inhibition",Potency
Oc1ccc2ccccc2c1N=Nc1nccs1,–,5.62 µM (active)
O=C1/C(=C/c2ccc(F)cc2)SC(=S)N1CCCC(=O)N1CCCCC1CCO (configuration not stated),–,44.7 µM (active)
COc1ccccc1NC(=S)N1CCN(C(c2ccccc2)c2ccccc2)CC1,-21.7%,–
COc1ccc(Cc2nnc(SC)[nH]c2=O)cc1,-2.11%,–
Cc1ccc(OCCSc2nc(-c3cccs3)nc3cc(=O)[nH]n23)cc1Cl,-29.2%,–
O=C1C(=O)N(CCN2CCOCC2)C(c2cccc(Cl)c2)/C1=C(/O)c1ccc2c(c1)OCO2 (configuration not stated),-16.7%,–
Cc1ccc(Nc2cc(C)nc3c(C)ccc([N+](=O)[O-])c23)cc1,–,35.5 µM (active)
O=C(COc1ccc(Cl)cc1)Nc1ccccc1OCc1cc(=O)n2ccccc2n1,-2.6%,–
COc1ccccc1N1CCN(c2ncnc3onc(-c4cccc(Cl)c4)c23)CC1,-13.2%,–
CCOC(=O)c1ccc(NC(=S)N2CCCC2)cc1,-7.88%,–
COc1ccc(N(Cc2ccc(N(C)C)cc2)C(=O)c2ccc(S(C)(=O)=O)cc2)cc1,–,63.1 µM (active)
O=C(NC(=O)c1ccccc1)Nc1ccccc1O,-5.35%,–
COc1ccc(CCNS(=O)(=O)c2cc(-c3cc(C)no3)ccc2C)cc1OC,-8.77%,–
O=C(CNC(=O)c1ccc(Cl)c(C(F)(F)F)c1)OC(C(=O)Nc1cc(C(F)(F)F)ccc1Cl)c1ccccc1 (configuration not stated),-21.2%,–
O=C(Nc1ccc(OC(F)(F)F)cc1)c1cc2c(=O)n3ccccc3nc2s1,-18.1%,–
CCOC(=O)C1=C(CN2CCCCCC2)NC(=O)NC1c1cccc([N+](=O)[O-])c1 (configuration not stated),-17.5%,–
O=C1CC(c2ccccc2)=NN1c1ccc([N+](=O)[O-])cc1,–,39.8 µM (active)
COc1ccc(Nc2ccc3ccccc3c2)cc1,–,56.2 µM (active)
COc1ccc(C(=O)N(Cc2ccccc2)Cc2ccc(OC)c(COc3ccc(NC(C)=O)cc3)c2)c(O)c1,-29.9%,–
CC(=O)Nc1ccc(NC(=O)c2cc3sccc3n2Cc2ccc(F)cc2)cc1,-17.8%,–
CC(=O)Nc1ccc(S(=O)(=O)N2CCN(C3CCCCCCC3)CC2)cc1,-30.2%,–
CCc1nn(CCCC(=O)NCc2ccccc2OC)c(=O)c2cc3occc3n12,4.03%,–
Cc1ccc(-c2nc(=N)sn2Cc2ccccc2)cc1,–,4.47 µM (active)

SMILES,"activity change, negative = inhibition",Potency
CC1CCN(c2ccc(C(=O)Nc3nnc(C4CC4)s3)cc2[N+](=O)[O-])CC1,-29.4%,–
COCCCNCCOCCOc1ccc(Cl)cc1Br,–,1.78 µM (active)
C#CCOc1ccc(C2CC(=O)Nc3c2c(C)nn3-c2nc(C)cc(C)n2)cc1 (configuration not stated),-27.2%,–
CC(C)(C)CN1C(=O)C(=O)NC[C@H]1Cc1cccc2ccccc12,-5.07%,–
Cc1cc(C)n(-c2nc(C(F)(F)F)nc3ccccc23)n1,-5.54%,–
Cc1ccc2cccc(NC(=O)C(C)Oc3ccc(C)c(C)c3)c2n1 (configuration not stated),-12.9%,–
COc1ccccc1CNCc1cccs1,-8.7%,–
CCOC(=O)c1ccc2[nH]c(C)c(CN3CCN(C)CC3)c(=O)c2c1,-18.3%,–
COc1ccc(CNC(=O)c2ccc3c(O)c(S(=O)(=O)c4ccccc4)c(=O)[nH]c3c2)cc1,-14.7%,–
O=C(CC(c1cccs1)N1Cc2ccccc2C1=O)Nc1ccc(F)cc1F (configuration not stated),-31.7%,–
CCc1cccc(NC(=O)c2cc(-c3ccccc3)n[nH]2)c1,-2.76%,–
Cc1ccccc1CN1CCC(CNC(=O)c2c(C)oc3ncnc(N4CCCCC4)c23)CC1,-10%,–
O=C(NCc1ccccc1)c1cc(-c2cccc(Cl)c2)on1,-1.71%,–
Cc1ccc(C)c(S(=O)(=O)N2CCN(C(=O)Nc3ccccc3)CC2)c1,-24%,–
CCCOc1ccc(C2C(C(=O)c3ccc(C)o3)=C(O)C(=O)N2CCCn2ccnc2)cc1 (configuration not stated),-17.6% [at 11.4 µM],–
CCn1c(CSCc2c(Cl)cccc2Cl)n[nH]c1=S,-16.5% [at 11.4 µM],–
COc1ccc(C2CC(=O)Nc3c2c(=O)nc2c(C)cccn32)cc1OC (configuration not stated),-18.9%,–
C=CCn1c(=S)[nH]c2scc(-c3ccco3)c2c1=O,–,28.2 µM (active)
Cc1ccc(CCNC(=O)C2CCN(c3nnc(-n4cccc4CNc4ccc(C)cc4)s3)CC2)cc1,-31.3%,–
CCC(C)c1ccc2oc(-c3ccc(NC(=O)c4cc5ccccc5o4)cc3)nc2c1 (configuration not stated),-14.5%,–
C#CCOCCOCCOCCNc1nc(N2CCN(C(=O)[C@H](C(C)C)n3cc(CCO)nn3)CC2)nc(N2CCN(C(=O)[C@H](C(C)C)n3cc(CCO)nn3)CC2)n1,-7.69%,–
